{"source": "PubChem BioAssay (NCI)", "note": "Values joined by “and” are separate entries in the source; they are usually repeats but may differ in a detail not shown here. Identical values can stand only once. This is part of a sample that, as a whole, favours compounds with a hit. Of some 83,000 tested, about 20% had one in any assay.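 Assay: single dose, 48 h. Readout: percent growth (0 = no net growth; negative = cell death). Active: <10.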 A number with no mark means an inactive call. Active and inactive are the calls of the source."}
{"system": "MCF7 breast", "assay": "NCI-60 one-dose screen, 48 h (100 = growth as untreated, 0 = no growth, -100 = all killed)", "conditions": "10 µM unless noted", "description": "Growth inhibition of the MCF7 human tumor cell line is measured as a screen for anti-cancer activity. Cells are grown in 96 well plates and exposed to the test compound for 48 hours. Compounds are tested at a single concentration, which is 10^-5 M for most compounds. The reported endpoint is percent growth (GI% or GIPRCNT), where numbers from 0 - 100% represent growth inhibition, and numbers from -100% - 0 represent cell death. For example, a value of 40 represents 60% growth inhibition. A value of 0 means no net growth occurred over the course of the experiment. A value of -40 indicates 40% of cells at the beginning of the experiment died by the end of the experiment. A value of -100 means all cells are dead at the end of the experiment.\nNCI-60 Human Tumor Cell Lines Screen was performed using the standard one-dose NCI protocol, which is described in more detail at https://dtp.cancer.gov/discovery_development/nci-60/default.htm.\nCompounds with GIPRCNT values below 10 were considered active. Activity score was based on GIPRCNT using the following formula: […]\nScore is 0 for GIPRCNT values of 100 or above, 50 for GIPRCNT values of 0, and 100 for GIPRCNT values of -100."}
{"compound": "Cc1cc2c(cc1-c1ccnc(/C=C/C(=O)O)c1)C(C)(C)CCC2(C)C", "growth": "56%"}
{"compound": "Oc1ccc(O)c(Cl)c1", "growth": "86% and 96.7%"}
{"compound": "CC1=C([Te]c2ccccc2)C(=O)c2ccccc2C1=O", "growth": "-77.3% (active)"}
{"compound": "CC[C@H](C)[C@H](NC(=O)c1cnccn1)C(=O)N(C)[C@H](C[C@@H](OC(C)=O)c1nc(C(=O)N[C@@H](Cc2ccccc2)C[C@H](C)C(=O)OC)cs1)C(C)C", "growth": "15.5%"}
{"compound": "CN1CCc2cc3c(cc2C1O)OCO3", "note": "(stereo not given)", "growth": "79.5% and 94.6%"}
{"compound": "CC12CCC3C4CCC(=O)C=C4CCC3C1CC1CC(=O)OC12", "note": "(stereo not given)", "growth": "98.7%"}
{"compound": "O=C=Nc1ccc(Br)cc1", "growth": "97.8%"}
{"compound": "O=C(O)c1cc([N+](=O)[O-])cc([N+](=O)[O-])c1", "growth": "93.8%"}
{"compound": "CN1C2CCC1[C@@H](COC(=O)c1ccccc1)[C@@H](O)C2", "note": "(stereo not given in full)", "growth": "97.3%"}
{"compound": "[N-]=[N+]=CC(=O)CCC(=O)C=[N+]=[N-]", "growth": "99.9%"}
{"compound": "C[C@]12CCc3sc(Nc4ccc(F)cc4F)nc3C1=CC[C@@H]1[C@@H]2CC[C@]2(C)C(=O)CC[C@@H]12", "growth": "14.6%"}
{"compound": "COc1ccc(O)c2c(=O)c3c(OC)cc4c(c3oc12)[C@@H]1C=CO[C@@H]1O4", "growth": "-0.498% (active)"}
{"compound": "CO[C@H]1[C@H](O[C@@H]2C[C@@H]3C/C=C/C(=O)O[C@@H](CO)C[C@H](O)[C@@H]4C[C@H](C)[C@H](C/C=C\\C=C\\[C@H](C)C[C@H](C2)O3)O4)O[C@@H](C)[C@H](O)[C@H]1O", "growth": "29.1%"}
{"compound": "CC(C)CCC1C(=O)NC(=O)NC1=O", "growth": "88.8%"}
{"compound": "CCOC(=O)c1cncn1C(C)c1ccccc1", "note": "(stereo not given)", "growth": "114%"}
{"compound": "COc1ccc(/C=C(/C)[N+](=O)[O-])cc1OC", "growth": "-16.3% (active) and 4.76% (active)"}
{"compound": "CN1CCN(c2ccc(Cl)cc2)CC1", "growth": "62.6%"}
{"compound": "O=C1c2ccccc2C(=O)N1N1CC1c1ccccc1", "note": "(stereo not given)", "growth": "84.1%"}
{"compound": "CCCC(C)SP(=S)(SC(C)CCC)SC(C)CCC", "note": "(stereo not given)", "growth": "95.1%"}
{"compound": "CN1CCC2(CC1)C(C#N)C(=O)NC(=O)C2C#N", "note": "(stereo not given)", "growth": "88.6%"}
{"compound": "CC(=O)OC1CC2(O)C(CCC3(C)C(c4ccc(=O)oc4)CCC32O)C2(C)CCC(OC3OC(CO)C(O)C(O)C3O)C=C12", "note": "(stereo not given)", "growth": "-23.4% (active)"}
{"compound": "O=C(O)c1ccccc1N(CCO)CCCl", "growth": "95.9%"}
{"compound": "C[C@]12CCc3sc(Nc4ccc(O)cc4)nc3C1=CC[C@@H]1[C@@H]2CC[C@]2(C)C(=O)CC[C@@H]12", "growth": "3.11% (active)"}
{"compound": "NC(=O)Oc1cc(OC(N)=O)cc(N(CCCl)CCCl)c1", "growth": "31.8%"}
{"compound": "COc1cc(/C=C\\[N+](=O)[O-])ccc1OCc1ccccc1", "growth": "9.62% (active)"}
{"compound": "CCCCOCCOP(=O)(OCCOCCCC)OCCOCCCC", "growth": "105%"}
{"compound": "CC[C@H](CC[C@@H](C)[C@H]1CC[C@H]2[C@@H]3CC[C@H]4C[C@]5(CC[C@]4(C)[C@H]3CC[C@]12C)OO[C@](C)(C(F)(F)F)O5)C(C)C", "growth": "93.2%"}
{"compound": "CNC(=O)CCl", "growth": "98.2%"}
{"compound": "CC[C@H](C)[C@H](NC(=O)[C@H]1CCCCN1C)C(=O)N(C)[C@H](C[C@@H](OC(C)=O)c1nc(C(=O)N[C@@H](Cc2ccccc2)C[C@H](C)C(=O)O)cs1)C(C)C", "growth": "14.6%"}
{"compound": "Oc1cc(N2CC2)c(O)cc1N1CC1", "growth": "-30.3% (active)"}
{"compound": "N#CCc1ccc(CC#N)cc1", "growth": "91.4%"}
{"compound": "C[C@]12CC[C@H]3[C@@H](CC=C4c5nc(N)sc5CC[C@@]43C)[C@@H]1CC[C@@H]2O", "growth": "104%"}
{"compound": "ClCc1ccc(Cl)c(Cl)c1", "growth": "97.2%"}
{"compound": "Cc1c(C)c(N)c(C)c(C)c1N", "growth": "46.5%"}
{"compound": "O=S(=O)(F)c1cccc(Cl)c1C[P+](c1ccccc1)(c1ccccc1)c1ccccc1", "growth": "103%"}
{"compound": "CN(C)c1ccc(N)cc1", "growth": "87.7% and 30.5%"}
{"compound": "CC1=C2[C@H]3OC(=O)[C@@H](C)[C@@H]3CC[C@@]2(C)C=CC1=O", "growth": "103%"}
{"compound": "Cc1ccccc1-n1c(/C=C\\c2ccccn2)nc2ccccc2c1=O", "growth": "66.9%"}
{"compound": "NC(N)=NC(N)=Nc1ccc(Cl)cc1", "growth": "103%"}
{"compound": "C#Cc1cccc(Nc2nc(Cl)nc3cc(NC(=O)CF)ccc23)c1", "growth": "48.2%"}
